Laboratory results as given in PubChem BioAssay (Tox21).
“And” between values parts separate entries of the source, which are not always exact repeats. Identical values can stand only once. Inconclusive results are not listed. A structure can be active in one record and inactive in another. The source made the active and inactive calls. Unless noted, the call rests on the fitted dose curve; in most records, active means well fitted curve in the direction sought with a large enough effect in the repeat runs; inconclusive means weak or mixed curves; inactive means no such curve, though single readings can be large; an effect the other way counts as inactive or inconclusive.

Experiments:
[1] = qHTS assay to test for compound auto fluorescence at 535 nm (green) in HEK293 cells (AID 720680)
[2] = qHTS assay to test for compound auto fluorescence at 535 nm (green) in HEK293 cell free culture (AID 720682)
Method in brief: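 Green-channel intensity (Ex/Em 485/535 nm) was recorded from compound-treated wells containing only DMEM with 10% FBS. Fluorescein provided the equivalency standard.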

[3] = qHTS assay to test for compound auto fluorescence at 590 nm (red) in HEK293 cell free culture (AID 720683)
Method in brief: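 Tox21 10K library compounds were pinned into cell-free DMEM with 10% FBS and fluorescence was read at excitation 540 nm. Activity is expressed as Rose Bengal sodium equivalency.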

[4] = qHTS assay to test for compound auto fluorescence at 590 nm (red) in HepG2 cell free culture (AID 720684)
Method in brief: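 Red fluorescence (540 nm excitation, 590 nm emission) was measured after compound transfer into cell-free MEM supplemented with 10% FBS. Values are equivalencies against Rose Bengal sodium.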

[5] = qHTS assay to test for compound auto fluorescence at 535 nm (green) in HepG2 cell free culture (AID 720686)
[6] = qHTS assay to test for compound auto fluorescence at 460 nm (blue) in HepG2 cells (AID 720687)
Method in brief: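 Cells (2,000/well in MEM with 10% FBS) attached overnight at 37 C, then were exposed to compound or DMSO for 1 hr at 37 C, 5% CO2. Fluorescence read at Ex/Em 405/460 nm, expressed as triamterene-equivalent signal.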

[7] = qHTS assay to identify small molecule antagonists of the glucocorticoid receptor (GR) signaling pathway - cell viability counter screen (AID 720693); further: nearly all actives have a fitted effect of over 55% in size; further: potency means the concentration at half of the fitted maximal effect
[8] = qHTS assay for identifying genotoxic compounds that show differential cytotoxicity against isogenic chicken DT40 cell lines with known DNA damage response pathways - wild type cell line (AID 743012); further: nearly all actives have a fitted effect of over 60% in size; further: potency means the concentration at half of the fitted maximal effect
Method in brief: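 First, wild type DT40 cells were plated at 300 per well and equilibrated about 0.5 h at 37 C/5% CO2. Next, compounds in DMSO were added and exposure lasted 40 h. Finally, CellTiter-Glo was added for 30 min at room temperature and luminescence recorded.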

[9] = qHTS assay for identifying genotoxic compounds that show differential cytotoxicity against isogenic chicken DT40 cell lines with known DNA damage response pathways - Rev3 mutant cell line (AID 743014); further: nearly all actives have a fitted effect of over 55% in size; further: potency means the concentration at half of the fitted maximal effect
[10] = qHTS assay for identifying genotoxic compounds that show differential cytotoxicity against isogenic chicken DT40 cell lines with known DNA damage response pathways - Rad54/Ku70 mutant cell line (AID 743015); further: nearly all actives have a fitted effect of over 60% in size; further: potency means the concentration at half of the fitted maximal effect
[11] = qHTS assay to identify small molecule antagonists of the androgen receptor (AR) signaling pathway - cell viability counter screen (AID 743033; further: nearly all actives have a fitted effect of over 45% in size)
[12] = target: Androgen receptor (Homo sapiens) (UniProt P10275); assay: qHTS assay to identify small molecule agonists of the androgen receptor (AR) signaling pathway (AID 743036; active means well fitted activation curve with a large enough effect in the signal ratio in the repeat runs, with a control signal flat, not every such curve was filed as active; the % refers to the signal ratio)
Chain of Androgen receptor (Homo sapiens) (P10275 whole entry, looked up): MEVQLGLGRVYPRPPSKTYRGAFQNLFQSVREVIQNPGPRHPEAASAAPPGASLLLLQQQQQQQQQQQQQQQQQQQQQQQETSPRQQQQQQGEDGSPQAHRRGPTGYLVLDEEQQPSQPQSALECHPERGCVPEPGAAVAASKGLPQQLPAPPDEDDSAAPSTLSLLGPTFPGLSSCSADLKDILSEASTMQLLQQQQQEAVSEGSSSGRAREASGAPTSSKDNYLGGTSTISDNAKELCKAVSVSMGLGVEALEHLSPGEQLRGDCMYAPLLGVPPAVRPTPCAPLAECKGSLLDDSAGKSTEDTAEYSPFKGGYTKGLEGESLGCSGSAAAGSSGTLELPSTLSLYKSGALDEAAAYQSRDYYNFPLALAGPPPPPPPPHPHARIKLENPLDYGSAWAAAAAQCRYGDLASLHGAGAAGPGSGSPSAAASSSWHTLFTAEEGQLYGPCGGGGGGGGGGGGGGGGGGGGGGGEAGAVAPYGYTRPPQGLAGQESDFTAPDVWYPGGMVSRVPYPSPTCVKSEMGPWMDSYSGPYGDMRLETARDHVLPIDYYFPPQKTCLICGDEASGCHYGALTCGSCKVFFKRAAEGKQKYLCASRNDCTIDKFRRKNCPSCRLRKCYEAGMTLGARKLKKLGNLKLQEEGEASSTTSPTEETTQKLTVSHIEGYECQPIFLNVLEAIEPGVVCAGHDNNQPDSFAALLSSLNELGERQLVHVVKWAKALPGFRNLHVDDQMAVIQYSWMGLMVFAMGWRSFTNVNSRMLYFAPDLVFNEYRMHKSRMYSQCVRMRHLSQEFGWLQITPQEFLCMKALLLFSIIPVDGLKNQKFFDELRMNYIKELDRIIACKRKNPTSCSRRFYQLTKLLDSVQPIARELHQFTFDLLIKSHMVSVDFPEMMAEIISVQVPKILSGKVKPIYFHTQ
Method in brief: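 Cell-based FRET reporter assay: HEK293 line with a UAS-beta-lactamase construct, compounds added in DMSO, 16 h exposure at 37C, then 2 h substrate step at room temperature and fluorescence intensity read.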

[13] = target: Androgen receptor (Homo sapiens) (UniProt P10275); assay: qHTS assay to identify small molecule agonists of the androgen receptor (AR) signaling pathway using the MDA cell line (AID 743040; further: nearly all actives have a fitted effect of over 20% in size)
Method in brief: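 MDA-kb2 breast carcinoma cells stably carrying an MMTV-driven luciferase reporter (AR- and GR-responsive) were seeded and held 5 h at 37C, 0% CO2, then exposed to compounds in DMSO for 16 h. Luminescence was read 30 min after ONE-Glo addition.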

[14] = qHTS assay to identify small molecule antagonists of the androgen receptor (AR) signaling pathway using the MDA cell line - cell viability counter screen (AID 743041; further: nearly all actives have a fitted effect of over 45% in size)
Method in brief: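 MDA-kb2 AR-luc human breast carcinoma cells (MMTV-luciferase, AR/GR responsive) were treated with compounds plus R1881 agonist for 16 h at 37 °C. Viability was read as CellTiter-Fluor fluorescence in the same wells as the reporter assay.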

[15] = qHTS assay to test for compound auto fluorescence at 460 nm (blue) in HEK293 cell free culture (AID 720681)
Method in brief: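 Test compounds were pinned into cell-free culture medium (DMEM with 10% FBS) and fluorescence was read directly at Ex/Em 405/460 nm. Signals were expressed as fluorescence equivalents of triamterene, with DMSO vehicle as control.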

[16] = qHTS assay to test for compound auto fluorescence at 460 nm (blue) in HepG2 cell free culture (AID 720685)
Method in brief: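 Compound (23 nL) or DMSO pinned into cell-free MEM with 10% FBS; blue fluorescence read at 405/460 nm excitation/emission, expressed as auto-fluorescence equivalency to triamterene.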

[17] = target: Glucocorticoid receptor (Homo sapiens) (UniProt P04150); assay: qHTS assay to identify small molecule agonists of the glucocorticoid receptor (GR) signaling pathway (AID 720691; active means well fitted activation curve with a large enough effect in the signal ratio in the repeat runs, not every such curve was filed as active; the % refers to the signal ratio); details: GR-bla HeLa, beta-lactamase reporter ratio, 18 h; for Potency: activation: at 62.4 µM (top of the series)
Chain of Glucocorticoid receptor (Homo sapiens) (P04150 whole entry, looked up): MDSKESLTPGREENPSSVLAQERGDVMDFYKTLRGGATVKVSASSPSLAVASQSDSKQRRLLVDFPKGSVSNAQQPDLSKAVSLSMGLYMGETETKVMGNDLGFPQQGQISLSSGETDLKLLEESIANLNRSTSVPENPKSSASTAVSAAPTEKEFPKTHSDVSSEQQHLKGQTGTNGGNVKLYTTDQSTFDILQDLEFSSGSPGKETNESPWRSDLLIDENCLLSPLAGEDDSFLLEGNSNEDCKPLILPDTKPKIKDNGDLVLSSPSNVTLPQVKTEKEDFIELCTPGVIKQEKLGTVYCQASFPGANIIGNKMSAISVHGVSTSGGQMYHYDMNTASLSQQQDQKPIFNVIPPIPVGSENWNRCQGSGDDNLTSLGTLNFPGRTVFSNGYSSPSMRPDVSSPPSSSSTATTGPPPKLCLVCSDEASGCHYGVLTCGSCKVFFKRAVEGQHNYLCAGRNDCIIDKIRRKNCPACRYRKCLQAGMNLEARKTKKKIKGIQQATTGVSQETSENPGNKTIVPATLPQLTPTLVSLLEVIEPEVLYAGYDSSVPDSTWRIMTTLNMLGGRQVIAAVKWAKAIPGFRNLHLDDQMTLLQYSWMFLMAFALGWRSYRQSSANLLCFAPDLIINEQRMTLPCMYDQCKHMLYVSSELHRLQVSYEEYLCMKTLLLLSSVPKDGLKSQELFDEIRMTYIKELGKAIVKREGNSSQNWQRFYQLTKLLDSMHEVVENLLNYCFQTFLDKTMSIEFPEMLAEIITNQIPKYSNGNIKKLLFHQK
Method in brief: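 qHTS in GR-bla HeLa cells: 4 h settling at 37 C/5% CO2, 18 h compound incubation at 37 C, 2 h LiveBLAzer B/G FRET substrate at room temperature, fluorescence intensity measured.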

[18] = target: Glucocorticoid receptor (Homo sapiens) (UniProt P04150); assay: qHTS assay to identify small molecule antagonists of the glucocorticoid receptor (GR) signaling pathway (AID 720692; active means well fitted inhibition curve with a large enough effect in the signal ratio in the repeat runs, not every such curve was filed as active; the % refers to the signal ratio)
Method in brief: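 Inhibition of glucocorticoid signalling is measured in HeLa cells with a GRE-controlled beta-lactamase reporter; cells are co-treated with compound and 5 nM dexamethasone (final) for 18 h before FRET substrate readout.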

[19] = target: Androgen receptor (Homo sapiens) (UniProt P10275); assay: qHTS assay to identify small molecule antagonists of the androgen receptor (AR) signaling pathway using the MDA cell line (AID 743042; further: nearly all actives have a fitted effect of over 55% in size)
Method in brief: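 MDA-kb2 cells (human breast carcinoma, stably carrying an MMTV-luciferase reporter responsive to AR and GR) were plated at 3,000 cells/well and preincubated 5 hr at 37C, then given compound plus R1881 agonist for 16 h. ONE-Glo luminescence was read.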
On the % scale 0 is the no-effect control and ±100 the full control effect.

CC1(C)S[C@@H]2[C@H](NC(=O)[C@H](N)c3ccc(O)cc3)C(=O)N2[C@H]1C(=O)O
inactive: outcome [1] | outcome [2] | outcome [3] | outcome [4] | Potency [5] | Potency [6] | Potency [7] | Potency [8] | Potency [9] | Potency [10] | Potency [11] | Potency [12] | Potency [13] | Potency [14]

CCSCC
inactive: Potency [15] | outcome [2] | outcome [3] | outcome [4] | Potency [16] | Potency [5] | Potency [6] | Potency [17] | Potency [18] | Potency [7] | Potency [8] | Potency [10] | Potency [14]

CC(=O)OCC(=O)[C@@]1(O)CC[C@H]2[C@@H]3CCC4=CC(=O)CC[C@]4(C)C3=CC[C@@]21C
inactive: outcome [1] | Potency [15] | outcome [2] | outcome [4] | Potency [16] | Potency [5] | Potency [6] | Potency [17] | Potency [7] | Potency [8] | Potency [9] | Potency [10] | Potency [11] | Potency [14]

CO/N=C(\C(=O)N[C@@H]1C(=O)N2C(C(=O)[O-])=C(C[n+]3ccc(N)n3CCO)CS[C@H]12)c1csc(N)n1
inactive: outcome [1] | Potency [15] | outcome [2] | Potency [5] | Potency [6] | Potency [17] | Potency [18] | Potency [7] | Potency [9] | Potency [10] | Potency [11] | Potency [14]

O=P(O)(O)OP(=O)(O)OP(=O)(O)O
inactive: outcome [1] | Potency [15] | outcome [2] | outcome [4] | Potency [16] | Potency [5] | Potency [17] | Potency [18] | Potency [7] | Potency [8] | Potency [9] | Potency [10] | Potency [14] | Potency [19]

Cc1cc(CC(C)CC(C)(C)C)n(O)c(=O)c1 (stereo not given) (tested in a mixture with another compound)
inactive: outcome [1] | Potency [15] | outcome [2] | Potency [16] | Potency [5] | Potency [6] | Potency [11]
active: Potency [7] 15.1 µM | Potency [8] 11.9 µM | Potency [9] 11.9 µM | Potency [10] 13.3 µM

CN(Cc1ccccc1)Cc1ccccc1
inactive: outcome [1] | Potency [15] | outcome [2] | outcome [4] | Potency [16] | Potency [5] | Potency [6] | Potency [7] | Potency [9] | Potency [10] | Potency [11] | Potency [14]

CN1C(C(=O)Nc2ccccn2)C(=O)c2sc(Cl)cc2S1(=O)=O (stereo not given)
inactive: outcome [1] | Potency [15] | outcome [2] | outcome [4] | Potency [16] | Potency [5] | Potency [6] | Potency [7] | Potency [10] | Potency [11] | Potency [14]

COc1cc([C@@H]2c3cc4c(cc3[C@@H](O[C@@H]3O[C@@H]5CO[C@@H](C)O[C@H]5[C@H](O)[C@H]3O)[C@H]3COC(=O)[C@H]23)OCO4)cc(OC)c1O
active: Potency [9] 473 nM and 107 nM | Potency [10] 53.1 nM and 15.2 nM
inactive: outcome [1] | Potency [15] | outcome [2] | outcome [4] | Potency [16] | Potency [6] | Potency [7] | Potency [14]

NCCCC[C@H](NC(=O)[C@@H]1CCCN1C(=O)[C@@H]1CSSC[C@H](N)C(=O)N[C@@H](Cc2ccc(O)cc2)C(=O)N[C@@H](Cc2ccccc2)C(=O)N[C@@H](CCC(N)=O)C(=O)N[C@@H](CC(N)=O)C(=O)N1)C(=O)NCC(N)=O
inactive: outcome [1] | Potency [15] | outcome [2] | Potency [16] | Potency [5] | Potency [6] | Potency [17] | Potency [18] | Potency [7] | Potency [8] | Potency [9] | Potency [10] | Potency [11] | Potency [12] | Potency [14] | Potency [19]

O=C1c2c(O)cccc2[C@H]([C@@H]2O[C@H](CO)[C@@H](O)[C@H](O)[C@H]2O)c2cc(CO)cc(O)c21
inactive: activation ([17]; at 62.4 µM (top of the series)) -0.87%

CO[C@H](C(=O)[C@@H](O)[C@@H](C)O)C1Cc2cc3cc(O[C@H]4C[C@@H](O[C@H]5C[C@@H](O)[C@H](O)[C@@H](C)O5)[C@@H](O)[C@@H](C)O4)c(C)c(O)c3c(O)c2C(=O)[C@H]1O[C@H]1C[C@@H](O[C@H]2C[C@@H](O[C@H]3C[C@](C)(O)[C@H](O)[C@@H](C)O3)[C@H](O)[C@@H](C)O2)[C@H](O)[C@@H](C)O1 (stereo not given in full)
inactive: Potency [13]

CO[C@H]1C[C@@H]2CC[C@@H](C)[C@@](O)(O2)C(=O)C(=O)N2CCCC[C@H]2C(=O)O[C@H]([C@H](C)C[C@@H]2CC[C@@H](O)[C@H](OC)C2)CC(=O)[C@H](C)C=C(C)[C@@H](O)[C@@H](OC)C(=O)[C@H](C)C[C@H](C)/C=C/C=CC=C1C
inactive: Potency [13]
